PubChem BioAssay
The source made the active and inactive calls. Unless noted, the rule behind the calls is not given here.

Columns and labels:
[1] = compound effects on lung adenocarcinoma cell viability – A549, calcein-AM fluorescence, 48 h, basal, profiling panel (AID 1162); conditions: higher = more signal; note: test concentration not given here
[2] = compound effects on differentiated 3T3-L1 adipocyte viability – cell-based, 3T3-L1 adipocytes, calcein-AM fluorescence, 48 h, basal, profiling panel (AID 1163); conditions: 3T3-L1 adipocytes viability, higher = more signal; note: test concentration not given here
[3] = compound effects on hepatocellular carcinoma cell viability – HepG2, calcein-AM fluorescence, 48 h, basal, profiling panel (AID 1164); conditions: higher = more signal; note: test concentration not given here
[4] = compound effects on multiple myeloma cell viability – MM1S, calcein-AM fluorescence, 48 h, basal, profiling panel (AID 1165); conditions: higher = more signal; note: test concentration not given here
[5] = calcein-AM signal in unstimulated myeloma cells – cell-based, calcein-AM fluorescence, 48 h, PK04 Diversity Set, profiling panel (AID 1166); conditions: RPMI8226 myeloma viability, higher = more signal;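 note: cells grown under basal conditions without added stimulus; test concentration not given here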
[6] = JC-1 mitochondrial signal, unstimulated HepG2 cells – cell-based, JC-1 fluorescence, 24 h, 100 nL compound, profiling panel (AID 1167); conditions: HepG2 mitochondrial potential, higher = more signal; note: test concentration not given here
[7] = JC-1 mitochondrial signal, unstimulated adipocytes – cell-based, JC-1 fluorescence, 3T3-L1 adipocytes, 24 h, 100 nL compound, profiling panel (AID 1168); conditions: JC-1 mitochondrial fluorescence, higher = more signal, called active from +8 up or from −8 down; note: test concentration not given here
[8] = JC-1 mitochondrial signal, unstimulated myeloma cells – cell-based, JC-1 fluorescence, RPMI8226, 24 h, 100 nL compound, profiling panel (AID 1169); conditions: JC-1 mitochondrial potential fluorescence, higher = more signal; note: test concentration not given here
[9] = JC-1 mitochondrial signal, unstimulated MM1S myeloma – cell-based, JC-1 fluorescence, 24 h, 100 nL compound, profiling panel (AID 1170); conditions: MM1S mitochondrial potential, higher = more signal; note: test concentration not given here
[10] = resazurin metabolic signal in A549 cells – cell-based, resazurin fluorescence, 24 h, PK04 Diversity Set, profiling panel (AID 1171); conditions: A549 viability, higher = more signal, called active from +8 up or from −8 down; note: test concentration not given here
[11] = resazurin metabolic signal in HepG2 cells – cell-based, resazurin fluorescence, 24 h, PK04 Diversity Set, profiling panel (AID 1172); conditions: HepG2 viability, higher = more signal; note: test concentration not given here
[12] = budding yeast growth changes without added modifier – OD600, strain BY4716, 24 h, basal condition, primary screen (AID 1173); conditions: S. cerevisiae BY4716 growth, OD600, 24 h; higher = more signal, called active from +8 up or from −8 down
[13] = viability profiling in MM1S myeloma cells – cell-based, resazurin fluorescence, basal, 24 h, PK04 Diversity Set, profiling panel (AID 1174); conditions: higher = more signal, called active from +8 up or from −8 down; note: test concentration not given here
[14] = target: Dihydroorotate dehydrogenase (quinone), mitochondrial (Plasmodium falciparum (isolate 3D7)) (UniProt Q08210); assay: inhibition of P. falciparum DHODH – biochemical, C-terminal His tag, absorbance 600 nm, primary screen (AID 1175); conditions: PfDHODH enzyme, DCIP absorbance 600 nm; higher = more signal, called active from +8 up or from −8 down;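 note: recombinant parasite enzyme with a five histidine tag at its C terminus; test concentration not given here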
Sequence of Dihydroorotate dehydrogenase (quinone), mitochondrial (Plasmodium falciparum (isolate 3D7)) (Q08210 whole entry, looked up): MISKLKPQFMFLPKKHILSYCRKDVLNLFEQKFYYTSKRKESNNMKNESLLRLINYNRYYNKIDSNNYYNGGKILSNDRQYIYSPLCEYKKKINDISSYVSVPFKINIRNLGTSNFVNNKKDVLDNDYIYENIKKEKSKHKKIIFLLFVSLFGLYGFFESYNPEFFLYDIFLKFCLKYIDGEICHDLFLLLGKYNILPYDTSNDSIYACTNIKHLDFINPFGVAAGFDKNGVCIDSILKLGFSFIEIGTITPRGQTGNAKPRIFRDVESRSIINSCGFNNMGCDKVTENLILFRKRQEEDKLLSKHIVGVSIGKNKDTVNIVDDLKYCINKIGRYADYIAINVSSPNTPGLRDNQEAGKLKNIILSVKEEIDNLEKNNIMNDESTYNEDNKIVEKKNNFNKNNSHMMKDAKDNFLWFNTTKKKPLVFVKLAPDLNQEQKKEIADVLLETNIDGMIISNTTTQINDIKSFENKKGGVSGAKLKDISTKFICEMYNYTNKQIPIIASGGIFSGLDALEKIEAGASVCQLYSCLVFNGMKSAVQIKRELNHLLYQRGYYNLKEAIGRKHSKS

[15] = inhibition of PAO1 biofilm formation – strain PAO1, LB-PBS medium, absorbance 600 nm, primary screen (AID 1176); note: test concentration not given here; conditions: P. aeruginosa PAO1 growth/biofilm, A600, 12 h; higher = more signal
[16] = growth modulation of vineyard yeast isolate – strain RM11-1a, OD600, basal, 24 h, primary screen (AID 1177);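 note: cultures grown under basal conditions with no added stressor; test concentration not given here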; conditions: S. cerevisiae RM11-1a growth, OD600, 24 h; higher = more signal, called active from +8 up or from −8 down
[17] = growth of efflux-deficient E. coli DRC39 – strain DRC39, OD650, 24 h, E. coli filamentation inducers, primary screen (AID 1178);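 note: growth measured as culture turbidity by optical density at 650 nm; test concentration not given here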; conditions: E. coli DRC39 acrAB, higher = more signal, called active from +8 up or from −8 down
[18] = growth of efflux-deficient E. coli DRC39 – strain DRC39, OD650, 48 h, E. coli filamentation inducers, primary screen (AID 1179);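 note: screen aims at cell division blockers that make cells filament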; conditions: E. coli DRC39 delta-acrAB growth, higher = more signal, called active from +8 up or from −8 down
[19] = viability profiling in RPMI8226 myeloma cells – cell-based, resazurin fluorescence, basal, 24 h, PK04 Diversity Set, profiling panel (AID 1180); conditions: higher = more signal;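 note: RPMI8826 multiple myeloma cell line at 5000 cells per well; test concentration not given here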
[20] = target: E3 ubiquitin-protein ligase XIAP (Homo sapiens) (UniProt P98170); assay: small molecules binding XIAP protein – biophysical, small-molecule microarray, fluorescence 635 nm, primary screen (AID 1181); conditions: higher = more signal;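 note: score merges 667 nm emission and signal to noise over triplicate slides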
Sequence of E3 ubiquitin-protein ligase XIAP (Homo sapiens) (P98170 whole entry, looked up): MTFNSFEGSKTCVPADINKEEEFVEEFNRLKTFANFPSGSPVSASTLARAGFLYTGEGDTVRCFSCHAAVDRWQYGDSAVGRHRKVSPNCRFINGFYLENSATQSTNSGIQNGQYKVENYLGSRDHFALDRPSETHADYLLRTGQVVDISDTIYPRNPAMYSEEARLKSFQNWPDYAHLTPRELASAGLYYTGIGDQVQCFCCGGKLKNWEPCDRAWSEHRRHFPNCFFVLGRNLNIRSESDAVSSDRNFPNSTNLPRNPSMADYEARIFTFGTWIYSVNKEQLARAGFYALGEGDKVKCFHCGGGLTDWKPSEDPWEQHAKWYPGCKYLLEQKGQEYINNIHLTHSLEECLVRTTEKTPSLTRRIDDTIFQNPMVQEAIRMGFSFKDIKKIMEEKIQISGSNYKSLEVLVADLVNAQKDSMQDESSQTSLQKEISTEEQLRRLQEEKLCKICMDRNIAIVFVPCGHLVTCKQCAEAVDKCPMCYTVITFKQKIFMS

SMILES | z-score [1] | z-score [2] | z-score [3] | z-score [4] | z-score [5] | z-score [6] | z-score [7] | z-score [8] | z-score [9] | z-score [10] | z-score [11] | z-score [12] | z-score [13] | composite z-score [14] | z-score [15] | z-score [16] | z-score [17] | z-score [18] | z-score [19] | composite z-score [20]
NC(=O)NCC#Cc1ccc2c(c1)[C@]1(C(=O)N2)[C@H](c2ccc(OCCO)cc2)N2[C@H](c3ccccc3)[C@H](c3ccccc3)OC(=O)[C@H]2[C@@H]1C(=O)NC[C@H](O)c1ccccc1 | 0.192 | 0.326 | 0.013 | 0.405 | 0.847 | -1.4 | -0.0754 (inactive) | -0.538 | 0.207 | 0.401 (inactive) | 1.12 | 1.63 (inactive) | 0.473 (inactive) | -0.256 (inactive) | 0.489 (inactive) | 2.58 (inactive) | 0.826 (inactive) | 0.107 (inactive) | 1.29 | 0.0697
O=C1O[C@@H](c2ccccc2)[C@@H](c2ccccc2)N2[C@@H](c3ccc(OCCO)cc3)[C@]3(C(=O)Nc4ccc(C#CC5(O)CCCCCC5)cc43)[C@@H](C(=O)Nc3nc4ccccc4s3)[C@H]12 | 0.324 | 1.33 | 0.667 | -1.64 | -1.79 | -3.13 | -0.456 (inactive) | -0.805 | -0.344 | 0.524 (inactive) | -0.369 | 1.28 (inactive) | -0.0769 (inactive) | -0.263 (inactive) | 2.29 (inactive) | 2.45 (inactive) | -0.27 (inactive) | 0.261 (inactive) | 0.519 | 0.147
CCOC(=O)C[C@H]1[C@H](OC(=O)Cc2ccc3c(c2)OCO3)[C@@H](NC(=O)Cc2ccc(OC)cc2)c2cc(OCCCO)ccc2N1C(=O)Cc1ccc(OC)cc1 | 2.07 | 1.17 | 1.57 | 0.405 | -0.658 | 1.34 | 0.376 (inactive) | 0.229 | -0.88 | -0.379 (inactive) | -0.354 | -0.605 (inactive) | 0.594 (inactive) | -1.72 (inactive) | 0.501 (inactive) | -1.62 (inactive) | 1.44 (inactive) | 1.94 (inactive) | 1.02 | -0.207
COCCOC(=O)N1C(=O)[C@@]2(c3cc(C#CCC(C(=O)OC)C(=O)OC)ccc31)[C@H](C(N)=O)[C@H]1C(=O)O[C@H](c3ccccc3)[C@H](c3ccccc3)N1[C@@H]2c1ccc(O)cc1 | -0.181 | -0.187 | -1.52 | -3.37 | -4.02 | -0.864 | 2.05 (inactive) | -1.19 | -2.07 | 0.163 (inactive) | -0.0776 | 2.28 (inactive) | -2.92 (inactive) | -0.667 (inactive) | 6.87 (inactive) | 3.96 (inactive) | 0.714 (inactive) | 0.537 (inactive) | -4.48 | 0.0727
CC1CC/C=C\[C@H]2OC34C=CCN(Cn5nnc6ccccc65)C(=O)[C@H]3N(CCCCCCO)C(=O)[C@@H]4C2C(=O)O1 (stereo not given in full) | 0.264 | -0.0662 | 0.91 | 1.95 | 0.456 | 1.63 | 0.53 (inactive) | 0.8 | -0.657 | 0.0188 (inactive) | 0.535 | -0.705 (inactive) | 0.501 (inactive) | -0.374 (inactive) | 0.137 (inactive) | 0.85 (inactive) | 0.816 (inactive) | 0.703 (inactive) | 1.16 | -0.244
C=CCOC(=O)[C@@H]1[C@H]2C(=O)O[C@H](c3ccccc3)[C@H](c3ccccc3)N2[C@H](c2ccc(OCCOC(=O)[C@H]3C[C@H]4C(=O)N[C@@H](CCCCN(C)C)C(=O)N4[C@H]3c3ccc(O)cc3)cc2)[C@@]12C(=O)Nc1ccc(I)cc12 | -0.191 | -0.357 | 0.278 | -0.644 | -1.11 | 0.309 | 1.33 (inactive) | -0.35 | -0.933 | 0.923 (inactive) | -0.148 | -0.679 (inactive) | -0.467 (inactive) | -2.47 (inactive) | 1.34 (inactive) | 1.6 (inactive) | -0.466 (inactive) | 0.236 (inactive) | -0.431 | -0.224
Cc1ccc(S[C@]2(C(=O)NCC(F)(F)F)CC(=O)N(Cc3ccccc3C(F)(F)F)[C@@H]2c2ccc(CO)cc2)cc1 | -0.859 | 0.0909 | -0.768 | -1.04 | 0.0646 | -0.523 | 0.0107 (inactive) | 0.0145 | -0.594 | 0.413 (inactive) | -0.12 | 0.0386 (inactive) | -0.383 (inactive) | -0.631 (inactive) | 0.568 (inactive) | -0.404 (inactive) | 0.334 (inactive) | 0.2 (inactive) | -0.754 | 0.0256
C=CCOC(=O)[C@H]1[C@@H]2C(=O)O[C@@H](c3ccccc3)[C@@H](c3ccccc3)N2[C@@H](c2ccc(OCCOC(=O)[C@H]3C[C@H]4C(=O)N[C@@H](CC(C)C)C(=O)N4[C@H]3c3ccc(O)cc3)cc2)[C@]12C(=O)Nc1ccccc12 | 0.0118 | -0.382 | 0.414 | 0.178 | 0.34 | -1.78 | 1.05 (inactive) | -0.485 | -1.19 | 1.96 (inactive) | 0.0682 | 1.1 (inactive) | 0.407 (inactive) | -0.976 (inactive) | 2.65 (inactive) | 2.67 (inactive) | 0.376 (inactive) | 1.02 (inactive) | 0.862 | -0.0078
COc1cc(C(O)C2C=CC3C(=O)N(c4ccccc4)C(=O)C3N2Nc2ccccc2F)cc(OC)c1OC (stereo not given) | 0.0221 | -0.603 | -0.162 | -1.76 | -1.63 | -1.15 | -1.01 (inactive) | 0.446 | 0.142 | -0.28 (inactive) | -0.514 | 0.886 (inactive) | -0.565 (inactive) | 0.0998 (inactive) | 0.437 (inactive) | 0.881 (inactive) | -0.631 (inactive) | -0.765 (inactive) | -0.17 | 0.081
